Test results taken from PubChem BioAssay.
Where “and” joins values, the source holds several entries; their conditions need not be identical. Equal values may be shown once. Calls of active or inactive are those of the source. Cut-off read from the data, not from the text of the source, unless noted: active = parasite load remaining mostly below about 12% (no sharp cut-off); inactive = mostly above about 10%.

What was measured:
[1] = liver-stage malaria parasite growth inhibition, primary screen, cell-based, HepG2, luciferase luminescence, HepG2 viability (AID 624349);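 note: 100% = mean of DMSO negative control wells on the same plate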; settings: P. berghei liver stage in HepG2, luciferase luminescence, concentration not given here; parasite load remaining: stronger effect = lower value; viability: measured here: HepG2 viability without parasites
[2] = stimulators of nuclear beta-catenin in C2C12, primary screen, imaging, WNT3A-conditioned medium, mouse C2C12, NPC library (AID 1117326; in the data active = nuclear beta-catenin stimulation mostly above about 4.2%, no sharp cut-off; inactive = mostly below about 10%; note: reference of the scale not given here); settings: stronger effect = higher value

Compound | parasite load remaining [1] | viability [1] | nuclear beta-catenin stimulation ([2]; at 10 µM) | nuclear beta-catenin stimulation ([2]; stimulation, at 2 µM) [%]
Nc1ccc(N=Nc2ccccc2)c(N)n1 | 122% (inactive) and 140% (inactive) and 51.9% (inactive) | 90.8% and 67.3% and 81.9% | 5.9% (inactive) | 3.5
Cc1c(C(N)=O)cc([N+](=O)[O-])cc1[N+](=O)[O-] | 143% (inactive) | 90.9% | -0.3% (inactive) | -0.9
C/C=C(/C(=C/C)c1ccc(O)cc1)c1ccc(O)cc1 | 99.8% (inactive) and 85.1% (inactive) and 15.2% (inactive) | 93.2% and 76.6% and 68.2% | 20.4% (inactive) | 2.2
O=C(CCBr)N1CCN(C(=O)CCBr)CC1 | 146% (inactive) and 41.7% (inactive) | 86.4% and 105% | 1.4% (inactive) | 1.7
CCCCOc1ccc(CC(=O)NO)cc1 | 13.5% (inactive) and 151% (inactive) and 84.2% (inactive) | 47.8% and 71.4% and 91% | 0% (inactive) | 0.3
COc1cc(N)c(Cl)cc1C(=O)NC1CCN(Cc2ccccc2)CC1 | 50.5% (inactive) and 24.1% (inactive) and 67.3% (inactive) | 116% and 86.9% and 74.5% | 3.1% (inactive) | 0.9
COc1ccc(C(=O)c2ccccc2O)c(O)c1 | 83.1% (inactive) and 102% (inactive) and 55.6% (inactive) | 96.9% and 79.4% and 89.9% | 1.1% (inactive) | 0.4
CCOc1ccc(Cc2nccc3cc(OCC)c(OCC)cc23)cc1OCC | 28.9% (inactive) and 13.1% (inactive) | 78.6% and 42.8% | 1.8% (inactive) | 7.1
O=C(O)c1cn(-c2ccc(F)cc2)c2cc(N3CCNCC3)c(F)cc2c1=O | 63.8% (inactive) and 65.5% (inactive) and 24.1% (inactive) | 92.7% and 132% and 71% | 0.8% (inactive) | 2.8
CC[C@]12CCCN3CCc4c(n(c5ccccc45)C(=O)C1)[C@@H]32 | 191% (inactive) and 75.4% (inactive) | 102% and 73.8% | 35.1% (inactive) | 6.2
Nc1nc2c(c(=O)[nH]1)N(C=O)C(CNc1ccc(C(=O)N[C@@H](CCC(=O)O)C(=O)O)cc1)CN2 (stereo partly specified) | 101% (inactive) and 95.5% (inactive) and 64.5% (inactive) | 96.6% and 70.1% and 99.2% | 1.7% (inactive) | 4.1
CC(Cc1cccc(C(F)(F)F)c1)NCCOC(=O)c1ccccc1 (stereo unspecified) | 112% (inactive) and 111% (inactive) and 72.4% (inactive) | 102% and 77% and 73.5% | 2.3% (inactive) | 3.6
CN1CCCN=C1COC(=O)C(O)(c1ccccc1)C1CCCCC1 (stereo unspecified) | 69.1% (inactive) and 57.9% (inactive) | 80.4% and 101% | 3% (inactive) | 1.9
Nc1ccc(C(=O)O)cc1 | 102% (inactive) and 75.6% (inactive) | 74.3% and 91.3% | -0.9% (inactive) | 0.3
O=C(O)CCNC(=O)c1ccccc1 | 140% (inactive) | 88.4% | 3.5% (inactive) | 0.2
C[C@@H]1C[C@H]2[C@@H]3C[C@H](F)C4=CC(=O)C=C[C@]4(C)[C@@]3(F)[C@@H](O)C[C@]2(C)[C@@]1(O)C(=O)CO | 102% (inactive) | 99.8% | -0.8% (inactive) | 0.3
C[C@@](Cc1ccc(O)c(O)c1)(NN)C(=O)O | 47.3% (inactive) | 129% | -1.9% (inactive) | -0.3
Nc1ccc(S(=O)(=O)Nc2ccccn2)cc1 | 73.3% (inactive) and 71.4% (inactive) and 46.1% (inactive) | 93.8% and 68.3% and 99% | -0.3% (inactive) | 1
CN(Cc1cc(Br)cc(Br)c1N)C1CCCCC1 | 167% (inactive) and 46% (inactive) and 10.9% (inactive) | 89% and 109% and 68% | -0.1% (inactive) | -0.5
Nc1ccc(S(N)(=O)=O)cc1 | 105% (inactive) and 77.1% (inactive) and 50.7% (inactive) | 101% and 73.5% and 90.2% | 0.6% (inactive) | 0.5
O=c1cc[nH]c(=S)[nH]1 | 64% (inactive) | 87.2% | -0.3% (inactive) | 1.5
O=C1C(O)=C(O)C(=O)C(O)=C1O | 67.5% (inactive) and 145% (inactive) and 28.2% (inactive) | 94.1% and 90.9% and 99% | -1.5% (inactive) | 0.7
Nc1ccc(C(=O)Oc2ccccc2)c(O)c1 | 67.6% (inactive) | 172% | 0.2% (inactive) | 2.9
CN(C)CCc1c[nH]c2ccc(CS(=O)(=O)N3CCCC3)cc12 | 135% (inactive) | 87.9% | 1.7% (inactive) | 1.6
CC1=C(C(=O)O)N2C(=O)[C@@H](NC(=O)[C@H](N)c3ccc(O)cc3)[C@H]2SC1 | 116% (inactive) and 83.6% (inactive) | 96.4% and 77.7% | 1.8% (inactive) | 3.3

Compound | parasite load remaining [1] | viability [1] | nuclear beta-catenin stimulation ([2]; at 10 µM) | nuclear beta-catenin stimulation ([2]; stimulation, at 2 µM) [%]
CC(=O)Nc1c(I)cc(I)c(C(=O)O)c1I | 151% (inactive) and 81.4% (inactive) | 82.9% and 215% | -0.1% (inactive) | 1.9
CCC(=O)O[C@H]1[C@H](O[C@@H]2[C@@H](C)[C@H](O[C@H]3C[C@@](C)(OC)[C@@H](O)[C@H](C)O3)[C@@H](C)C(=O)O[C@H](CC)[C@@](C)(O)[C@H](O)[C@@H](C)C(=O)[C@H](C)C[C@@]2(C)O)O[C@H](C)C[C@@H]1N(C)C | 85.6% (inactive) and 40.4% (inactive) | 67.9% and 93.1% | 0.6% (inactive) | -0.8
CCCCC1(COC(=O)CCC(=O)O)C(=O)N(c2ccccc2)N(c2ccccc2)C1=O | 87.9% (inactive) | 101% | 6.3% (inactive) | 4.7
Nc1ccc(S(=O)(=O)Nc2ccc(Cl)nn2)cc1 | 128% (inactive) and 127% (inactive) and 54.3% (inactive) | 105% and 69.3% and 92.4% | 3.3% (inactive) | 4.5
COc1cc([C@H]2Oc3cc([C@H]4Oc5cc(O)cc(O)c5C(=O)[C@@H]4O)ccc3O[C@@H]2CO)ccc1O | 75.8% (inactive) | 93% | 3.7% (inactive) | 0.8
CC(=O)N(O)CCCCCNC(=O)CCC(=O)N(O)CCCCCNC(=O)CCC(=O)N(O)CCCCCN | 87.4% (inactive) and 82.1% (inactive) and 111% (inactive) | 104% and 70.2% and 87.4% | -0.3% (inactive) | -1.8
CN1CCC(=C2c3ccccc3Sc3ccccc32)CC1 | 16.9% (inactive) and 99.5% (inactive) and 91.2% (inactive) | 43.6% and 70.3% and 91.9% | -0.1% (inactive) | 1.3
CCOC(=O)NNc1nncc2ccccc12 | 44.2% (inactive) and 101% (inactive) and 89.6% (inactive) | 43.6% and 65.7% and 90.2% | 3.8% (inactive) | 5.1
NC[C@H]1O[C@H](O[C@H]2[C@H](O)[C@@H](O[C@H]3O[C@H](CO)[C@@H](O)[C@H](N)[C@H]3O)[C@H](N)C[C@@H]2N)[C@H](N)[C@@H](O)[C@@H]1O | 95.5% (inactive) and 56.4% (inactive) | 69.4% and 85.5% | 0.8% (inactive) | -1.6
CCN1CCN(C(=O)N[C@@H](C(=O)N[C@@H]2C(=O)N3C(C(=O)O)=C(CSc4nnnn4C)CS[C@H]23)c2ccc(O)cc2)C(=O)C1=O | 48.8% (inactive) and 79.5% (inactive) and 21.1% (inactive) | 114% and 80.3% and 69% | -0.5% (inactive) | -1.5
O=C(NC(Cc1cc(=O)[nH]c2ccccc12)C(=O)O)c1ccc(Cl)cc1 (stereo unspecified) | 149% (inactive) and 24.1% (inactive) | 88.8% and 69% | -0.8% (inactive) | -1
CCN(CC)CCOC(=O)C(c1ccccc1)C1CCCCC1 (stereo unspecified) | 67.5% (inactive) and 28.1% (inactive) | 92.4% and 69.7% | 5% (inactive) | 0.5
COc1cnc(NS(=O)(=O)c2ccc(N)cc2)nc1 | 75.1% (inactive) and 108% (inactive) and 64.2% (inactive) | 93.4% and 66.1% and 87.2% | 0.2% (inactive) | 2
COc1ccc2cc3[n+](cc2c1OC)CCc1cc2c(cc1-3)OCO2 | 31.4% (inactive) and 124% (inactive) and 72.9% (inactive) | 103% and 67.6% and 82.6% | 0.6% (inactive) | 0
NC(=O)NC(=O)Cc1ccccc1 | 87.8% (inactive) and 56.5% (inactive) | 68% and 92% | 0.2% (inactive) | -0.4
CCCOc1ccc2nc(NC(=O)OC)[nH]c2c1 | 150% (inactive) and 18.1% (inactive) and 53.4% (inactive) | 91% and 99.5% and 84% | 77% (active) | 60.9
C/C=C/c1ccc(OC)cc1 | 163% (inactive) and 38.2% (inactive) and 65% (inactive) | 88.5% and 100% and 126% | -1.7% (inactive) | 2.3
CO/N=C1\CN(c2nc3c(cc2F)c(=O)c(C(=O)O)cn3C2CC2)CC1CN (stereo unspecified) | 155% (inactive) and 46.4% (inactive) | 85.7% and 106% | 4.1% (inactive) | 3.4
CCCCCC(C)N (stereo unspecified) | 115% (inactive) and 42.4% (inactive) | 77.1% and 86.1% | 1.8% (inactive) | 3.7
NC(=O)c1ccc([N+](=O)[O-])cc1Cl | 63.8% (inactive) and 35.2% (inactive) | 105% and 84.3% | -0.6% (inactive) | 0.9
COc1cc(NS(=O)(=O)c2ccc(N)cc2)ncn1 | 84.2% (inactive) and 61.4% (inactive) and 48% (inactive) | 97.9% and 64.7% and 90.8% | 3% (inactive) | 3.5
OCC(O)CN1CCN(c2ccccc2)CC1 (stereo unspecified) | 36.8% (inactive) and 188% (inactive) and 98.1% (inactive) | 50.7% and 71.2% and 93.7% | -1.5% (inactive) | 0.8
CC(=O)OCC(=O)[C@@]1(O)[C@H](C)C[C@H]2[C@@H]3CCC4=CC(=O)C=C[C@]4(C)[C@@]3(F)[C@@H](O)C[C@@]21C | 64% (inactive) and 76.2% (inactive) | 116% and 94.5% | -1.1% (inactive) | -2.1
Oc1ccc(Cl)cc1Cc1cc(Cl)ccc1O | 11.8% (inactive) | 65.1% | 10.6% (inactive) | 5.8
